Experimental data: the supplement of paper PMC11001985

compound: C#CCNC(=O)CCSSCCC(=O)NCCc1ccc(C=O)c(C=O)c1; assay: lysine labeling ratio R10:1 (500 µM / 50 µM probe), SILAC-ABPP in living cells; higher = lower intrinsic lysine reactivity toward the probe, active = 2 or less; settings: HeLa; probe concentrations 500 vs 50 µM
Outline: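 An alkyne-tagged lysine probe with a disulfide linker labelled living HeLa cells in PBS at room temperature at either 50 µM or 500 µM, using SILAC light and heavy cells in forward and reverse label swaps. Lysates were mixed, clicked to biotin-azide, trypsin-digested, enriched on neutravidin, DTT-released, alkylated and measured by LC-MS/MS on a TIMS-TOF Pro. Each lysine's R is the filtered median high-probe/low-probe MS1 peptide ratio, combined as the median over forward and reverse replicates, with 20 as the upper limit.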

Sequence of UniProt Q15149 (Q15149 whole entry): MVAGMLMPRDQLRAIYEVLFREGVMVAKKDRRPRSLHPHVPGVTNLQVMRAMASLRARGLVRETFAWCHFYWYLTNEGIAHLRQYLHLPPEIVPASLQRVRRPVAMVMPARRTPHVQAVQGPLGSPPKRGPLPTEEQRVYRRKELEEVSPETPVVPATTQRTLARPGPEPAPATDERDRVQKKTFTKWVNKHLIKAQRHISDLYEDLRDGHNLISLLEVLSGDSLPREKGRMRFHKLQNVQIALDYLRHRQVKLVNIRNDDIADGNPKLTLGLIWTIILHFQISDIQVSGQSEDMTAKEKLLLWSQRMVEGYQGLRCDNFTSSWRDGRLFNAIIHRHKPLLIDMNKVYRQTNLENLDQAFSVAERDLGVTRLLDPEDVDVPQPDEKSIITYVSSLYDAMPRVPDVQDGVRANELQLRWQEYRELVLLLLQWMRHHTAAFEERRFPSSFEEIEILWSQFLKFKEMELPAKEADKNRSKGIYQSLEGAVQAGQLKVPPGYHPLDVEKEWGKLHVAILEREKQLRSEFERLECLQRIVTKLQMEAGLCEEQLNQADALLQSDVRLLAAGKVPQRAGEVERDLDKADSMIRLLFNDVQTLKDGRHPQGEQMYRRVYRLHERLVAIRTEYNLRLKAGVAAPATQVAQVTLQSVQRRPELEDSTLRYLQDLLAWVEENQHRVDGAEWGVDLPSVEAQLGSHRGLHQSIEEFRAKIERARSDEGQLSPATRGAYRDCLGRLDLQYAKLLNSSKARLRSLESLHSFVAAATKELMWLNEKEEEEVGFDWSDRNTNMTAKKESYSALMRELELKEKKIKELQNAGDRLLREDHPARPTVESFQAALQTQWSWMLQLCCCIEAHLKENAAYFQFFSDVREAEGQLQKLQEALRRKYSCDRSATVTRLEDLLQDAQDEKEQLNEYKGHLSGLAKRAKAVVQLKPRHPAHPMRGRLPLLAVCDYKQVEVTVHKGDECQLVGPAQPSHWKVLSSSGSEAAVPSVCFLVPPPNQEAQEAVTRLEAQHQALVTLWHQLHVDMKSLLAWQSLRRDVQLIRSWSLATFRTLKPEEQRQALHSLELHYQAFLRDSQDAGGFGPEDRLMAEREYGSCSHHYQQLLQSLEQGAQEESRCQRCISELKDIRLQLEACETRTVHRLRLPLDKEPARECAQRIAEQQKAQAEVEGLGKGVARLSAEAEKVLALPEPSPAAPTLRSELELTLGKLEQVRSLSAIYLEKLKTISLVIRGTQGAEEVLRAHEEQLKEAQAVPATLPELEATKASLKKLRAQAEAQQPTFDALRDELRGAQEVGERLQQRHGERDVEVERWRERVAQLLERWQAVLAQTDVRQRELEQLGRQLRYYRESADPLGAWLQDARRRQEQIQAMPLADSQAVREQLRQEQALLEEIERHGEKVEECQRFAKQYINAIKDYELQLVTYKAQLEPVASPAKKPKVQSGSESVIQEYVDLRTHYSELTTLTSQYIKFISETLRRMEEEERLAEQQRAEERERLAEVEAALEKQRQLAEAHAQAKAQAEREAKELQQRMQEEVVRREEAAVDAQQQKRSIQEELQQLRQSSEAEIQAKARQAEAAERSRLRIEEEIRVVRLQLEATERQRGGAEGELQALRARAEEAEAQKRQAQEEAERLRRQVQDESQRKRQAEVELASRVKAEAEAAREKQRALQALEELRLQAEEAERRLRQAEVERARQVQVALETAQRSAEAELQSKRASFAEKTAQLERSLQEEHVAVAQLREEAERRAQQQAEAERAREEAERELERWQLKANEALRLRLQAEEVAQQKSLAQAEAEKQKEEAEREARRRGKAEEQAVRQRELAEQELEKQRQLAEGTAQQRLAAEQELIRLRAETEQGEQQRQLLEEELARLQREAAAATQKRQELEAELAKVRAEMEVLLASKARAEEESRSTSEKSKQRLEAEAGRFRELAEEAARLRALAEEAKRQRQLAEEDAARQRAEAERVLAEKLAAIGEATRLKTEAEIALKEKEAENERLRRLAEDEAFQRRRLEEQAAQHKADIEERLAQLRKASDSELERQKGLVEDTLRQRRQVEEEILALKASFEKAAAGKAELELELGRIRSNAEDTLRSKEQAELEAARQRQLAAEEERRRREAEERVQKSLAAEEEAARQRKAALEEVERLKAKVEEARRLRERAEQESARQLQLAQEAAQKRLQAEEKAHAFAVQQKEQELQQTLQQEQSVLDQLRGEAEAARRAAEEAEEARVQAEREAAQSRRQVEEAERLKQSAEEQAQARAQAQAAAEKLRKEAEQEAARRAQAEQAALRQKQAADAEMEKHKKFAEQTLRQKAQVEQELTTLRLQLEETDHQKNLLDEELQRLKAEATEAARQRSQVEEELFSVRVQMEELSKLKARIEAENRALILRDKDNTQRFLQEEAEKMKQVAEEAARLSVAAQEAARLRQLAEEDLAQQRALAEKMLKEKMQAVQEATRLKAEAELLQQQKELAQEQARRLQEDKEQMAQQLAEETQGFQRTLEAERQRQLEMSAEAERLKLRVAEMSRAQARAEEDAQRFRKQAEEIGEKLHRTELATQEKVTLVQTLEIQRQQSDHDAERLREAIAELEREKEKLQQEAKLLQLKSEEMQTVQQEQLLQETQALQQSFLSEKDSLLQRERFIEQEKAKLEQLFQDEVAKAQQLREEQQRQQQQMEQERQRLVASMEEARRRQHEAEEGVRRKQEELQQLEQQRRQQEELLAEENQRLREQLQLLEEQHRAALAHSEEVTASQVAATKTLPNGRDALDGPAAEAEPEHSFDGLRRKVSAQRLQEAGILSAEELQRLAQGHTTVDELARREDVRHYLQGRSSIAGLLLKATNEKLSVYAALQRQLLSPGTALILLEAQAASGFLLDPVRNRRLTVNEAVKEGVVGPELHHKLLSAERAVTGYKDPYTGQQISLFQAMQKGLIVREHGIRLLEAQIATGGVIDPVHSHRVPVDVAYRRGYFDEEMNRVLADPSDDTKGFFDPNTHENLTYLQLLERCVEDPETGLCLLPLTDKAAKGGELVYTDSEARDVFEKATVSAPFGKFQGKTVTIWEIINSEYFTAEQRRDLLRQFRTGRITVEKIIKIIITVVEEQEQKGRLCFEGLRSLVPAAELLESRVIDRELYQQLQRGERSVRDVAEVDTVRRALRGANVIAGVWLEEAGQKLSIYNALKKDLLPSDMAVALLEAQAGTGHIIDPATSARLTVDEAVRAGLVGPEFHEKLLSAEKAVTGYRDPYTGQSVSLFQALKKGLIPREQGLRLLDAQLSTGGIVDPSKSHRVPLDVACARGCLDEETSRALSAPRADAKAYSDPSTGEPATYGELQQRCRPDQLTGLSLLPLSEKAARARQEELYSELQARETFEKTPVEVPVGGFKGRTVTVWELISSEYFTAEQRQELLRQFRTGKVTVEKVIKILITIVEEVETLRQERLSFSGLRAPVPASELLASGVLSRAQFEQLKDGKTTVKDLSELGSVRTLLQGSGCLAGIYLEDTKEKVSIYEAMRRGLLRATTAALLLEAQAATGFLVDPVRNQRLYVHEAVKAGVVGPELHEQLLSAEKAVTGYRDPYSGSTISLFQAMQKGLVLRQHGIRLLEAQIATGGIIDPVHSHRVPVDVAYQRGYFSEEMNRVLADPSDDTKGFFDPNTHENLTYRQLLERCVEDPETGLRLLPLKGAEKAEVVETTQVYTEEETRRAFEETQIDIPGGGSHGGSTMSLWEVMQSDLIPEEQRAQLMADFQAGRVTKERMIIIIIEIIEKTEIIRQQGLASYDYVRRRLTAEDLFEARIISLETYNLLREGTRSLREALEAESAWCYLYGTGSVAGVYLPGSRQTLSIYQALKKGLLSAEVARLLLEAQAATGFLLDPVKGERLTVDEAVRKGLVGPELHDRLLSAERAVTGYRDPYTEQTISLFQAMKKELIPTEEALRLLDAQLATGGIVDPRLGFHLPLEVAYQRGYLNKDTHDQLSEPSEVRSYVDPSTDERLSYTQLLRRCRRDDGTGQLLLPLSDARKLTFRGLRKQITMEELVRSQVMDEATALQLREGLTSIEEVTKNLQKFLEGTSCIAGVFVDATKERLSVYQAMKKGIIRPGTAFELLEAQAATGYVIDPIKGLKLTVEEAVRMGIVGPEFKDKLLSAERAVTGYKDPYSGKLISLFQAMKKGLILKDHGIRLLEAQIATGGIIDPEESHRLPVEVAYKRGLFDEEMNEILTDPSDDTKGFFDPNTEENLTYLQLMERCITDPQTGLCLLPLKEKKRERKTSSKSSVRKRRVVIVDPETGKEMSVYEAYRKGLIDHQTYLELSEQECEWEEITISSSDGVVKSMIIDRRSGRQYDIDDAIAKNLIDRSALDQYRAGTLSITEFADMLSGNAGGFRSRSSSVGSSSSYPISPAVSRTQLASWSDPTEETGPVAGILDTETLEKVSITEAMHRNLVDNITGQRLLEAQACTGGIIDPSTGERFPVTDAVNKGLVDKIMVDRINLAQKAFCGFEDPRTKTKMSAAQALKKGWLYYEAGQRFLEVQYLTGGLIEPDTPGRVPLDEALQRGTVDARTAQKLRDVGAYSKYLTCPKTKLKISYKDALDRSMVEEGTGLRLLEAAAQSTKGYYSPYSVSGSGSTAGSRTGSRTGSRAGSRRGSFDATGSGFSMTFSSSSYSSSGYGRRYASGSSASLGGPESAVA
Sequence of UniProt O75915 (O75915 whole entry): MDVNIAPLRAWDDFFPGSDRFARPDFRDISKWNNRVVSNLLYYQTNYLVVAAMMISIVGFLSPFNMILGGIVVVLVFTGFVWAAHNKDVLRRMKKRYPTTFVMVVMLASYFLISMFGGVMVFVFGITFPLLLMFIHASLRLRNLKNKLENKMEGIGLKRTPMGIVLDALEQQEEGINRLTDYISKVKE
Sequence of UniProt P60903 (P60903 whole entry): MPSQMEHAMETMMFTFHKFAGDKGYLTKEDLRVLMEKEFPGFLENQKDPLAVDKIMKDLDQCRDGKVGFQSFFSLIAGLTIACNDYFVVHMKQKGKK

Target	lysine labeling ratio R10:1
FRAS1 (lysine site: K1158) (UniProt Q86XX4)	1.34 (active)
THRAP3 (lysine site: K711) (UniProt Q9Y2W1)	1.73 (active)
THBS1 (lysine site: K306) (UniProt P07996)	2.27 (inactive)
UniProt P60866 (lysine site: K59)	2.02 (inactive)
UniProt P21589 (lysine site: K433)	3.8 (inactive)
S100A10 (lysine site: K28) (UniProt P60903)	5.79 (inactive)
UniProt Q6NZI2 (lysine site: K276)	4.1 (inactive)
UniProt Q9BZM4 (lysine site: K158)	2.74 (inactive)
CLTC (lysine site: K1516) (UniProt Q00610)	1.45 (active)
TFRC (lysine site: K177) (UniProt P02786)	2.39 (inactive)
P4HB (lysine site: K103) (UniProt P07237)	4.27 (inactive)
ACTN4 (lysine site: K535) (UniProt O43707)	1.05 (active)
ILF3 (lysine site: K214) (UniProt Q12906)	1.16 (active)
PTPRS (lysine site: K144) (UniProt Q13332)	1.57 (active)
UniProt Q15149 (lysine site: K1718)	4.36 (inactive)
AKR1B1 (lysine site: K263) (UniProt P15121)	8.32 (inactive)
ICAM1 (lysine site: K67) (UniProt P05362)	1.69 (active)
UniProt Q15149 (lysine site: K1975)	5.68 (inactive)
ARL6IP5 (lysine site: K31) (UniProt O75915)	0.953 (active)
MSN (lysine site: K79) (UniProt P26038)	2.55 (inactive)
EIF3H (lysine site: K274) (UniProt O15372)	1.92 (active)
LDLR (lysine site: K782) (UniProt P01130)	3.22 (inactive)
RPL35A (lysine site: K95) (UniProt P18077)	3.1 (inactive)
